This excerpt belongs to a sample that is enriched for hits.
Dicer processing – inhibitors of Dicer pre-microRNA processing, primary screen, biochemical, cat-ELCCA, chemiluminescence; cat-ELCCA pre-miR-21 Dicer processing; active compounds read high; z-score at 25 µM; 47,000 tested, 6% active; in the data active means z-score above about 3, passing the limit was not always enough;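 further: higher signal means more uncleaved substrate so more Dicer inhibition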
Of the large screens only hits and unclear results are named; the others gave an inactive call.

S=c1[nH]nc(Cn2nnc3ccccc32)o1	none
COc1cc(CN2CCN(Cc3ccc4c(c3)OCO4)CC2)cc(OC)c1	none
O=C(NCC1CCCO1)c1cc2n(n1)C(C(F)(F)F)CC(c1ccc(Br)cc1)N2 (stereo not given)	Dicer processing 3.71
Cc1cc(C)n2c(SCc3ccc(Br)cc3)nnc2n1	none
COc1ccc(OC)c(S(=O)(=O)N2CCN(C)CC2)c1	none
S=C(N/N=C/c1[nH]ncc1Br)Nc1ccccc1	Dicer processing 4.2
O=C(Nc1ccc2c(c1)OCO2)Oc1ccccc1	none
CC(=O)Nc1cc(N2CC(C)CC(C)C2)c(F)cc1[N+](=O)[O-] (stereo not given)	Dicer processing 28
CC1=C(C(=O)OCC(C)C)C(c2ccccc2Br)C2=C(CCCC2=O)N1 (stereo not given)	none
COC(=O)Cn1cc(C(=O)C2CCCCC2)c2ccccc21	none
COc1cccc(C2CC(=O)Nc3nc(N)[nH]c(=O)c32)c1OC (stereo not given)	none
CC1=C(C(=O)OCC(C)C)C(c2cccc(F)c2)C2=C(CC(c3ccccc3)CC2=O)N1 (stereo not given)	none
O=c1nc(-c2ccc(Cl)cc2)oc2ccccc12	none
CC(C)(C)c1ccc(OCC(N)=NC(=O)c2ccc(OC(F)(F)F)cc2)cc1	none
Cc1noc(C(F)(F)F)c1C(=O)O/N=C(\N)c1cccc(C(F)(F)F)c1	none
CCOC(=S)Nc1cccc2ccccc12	none
O=C(c1cc2n(n1)C(C(F)(F)F)CC(c1ccc(Cl)cc1)N2)N1CCCCC1 (stereo not given)	none
COc1cc(C2CC(=S)Nc3ccccc3S2)cc(OC)c1OC (stereo not given)	none
CCCN1CNc2c(c(=O)n(C)c(=O)n2C)C1	none
COc1cccc(-c2nc(-c3ccc(Cl)cc3)no2)c1	Dicer processing 3
CCC(=O)Oc1ccc2nc(-c3ccc(C)c(C)c3)oc(=O)c2c1	none
OCCN1CCN(c2ncnc3sc4c(c23)CCCC4)CC1	Dicer processing 4.5
CCOC(=O)c1c(N/N=C/c2ccc(O)cc2)n[nH]c1C	none
C=CCc1cccc(C2N(C)c3ccccc3N2C)c1O	none
Clc1cccc(Cl)c1CO/N=C1\CSCc2ccccc21	none
COc1ccc([N+](=O)[O-])c(OC)c1C(=O)Nc1ccccc1C(=O)NCC1CC1	none
COc1ccc(OC)c(C2Nc3ccccc3NC3=C2C(=O)CC(c2ccc(OC)c(OC)c2)C3)c1 (stereo not given)	none
CCCS(=O)(=O)N1CCN(Cc2ccco2)CC1	none
O=C(Cn1nc(C(F)(F)F)c2c1CCCC2)N1CCCc2ccccc21	none
O=c1ccc2c(-c3ccccc3)c3ccc(O)cc3oc-2c1	Dicer processing 3.1
Cc1nc(C(F)(F)F)ccc1C(=O)Oc1ccc2c(c1)OCO2	none
CC(C)S(=O)(=O)c1csc(NC(=O)Nc2ccccc2Cl)c1Cl	Dicer processing 3.8
Nc1ccc(-c2nnc(Nc3ccccc3C(F)(F)F)s2)cc1	Dicer processing 3.6
COc1ccc(-c2nnc3c4ccccc4c(C)nn23)cc1S(=O)(=O)NCCO	none
O=C(NCc1cccs1)Nc1cc2ccccc2s1	none
COc1ccc(C(OC[C@H]2O[C@@H](n3ccc(N)nc3=O)CC2O)(c2ccccc2)c2ccc(OC)cc2)cc1 (stereo not given in full)	none
Cc1ccc(C)n1-c1cc(-c2ccccc2)[nH]n1	none
O=C(OCc1ccccc1)C1=NNC2C(=O)N(c3ccc(Br)cc3)C(=O)C12 (stereo not given)	Dicer processing 3.5
Cc1ccc(/C(O)=C2\C(=O)C(=O)N(CCN3CCOCC3)C2c2cccnc2)cc1 (stereo not given)	none
O=C(O)c1ccc(N2C(=O)CC(N3CCOCC3)C2=O)cc1 (stereo not given)	none
Cc1onc(-c2ccccc2)c1-c1csc(Nc2ccc(Cl)cc2)n1	none
CC(C)Cc1nc2ccccc2n1C(C)C(=O)O (stereo not given)	none
COc1cc(C2Nc3ccccc3-c3nnc(SC)nc3O2)ccc1O (stereo not given)	none
O=C(CSc1n[nH]c(=O)n1-c1ccccc1)c1ccc2c(c1)OCCO2	none
Cc1cc(O)c(C(C)C)cc1NS(=O)(=O)c1ccccc1	Dicer processing 4.2
Cc1ccc(C(=O)n2nc(C)c(Sc3ccc(C(F)(F)F)cn3)c2C)cc1	none
CC(C)CCn1c(=O)[nH]c2ccccc21	none
CCOC(=O)C1=C(C)Nc2nc3ccccc3n2C1c1sccc1C (stereo not given)	none
COc1ccc(/C=C2/NC(=S)NC2=O)c(Cl)c1OC	none
Cc1ccc(S(=O)(=O)Nc2cccc3ccccc23)cc1	none
CC(=O)Nc1ccc(NCN2C(=O)c3ccccc3C2=O)cc1	none
CC(C)c1ccc(N2C(=O)C3C4C=CC(CC4)C3C2=O)cc1 (stereo not given)	Dicer processing 3.5
Brc1ccc(C2Nc3cccc4cccc(c34)N2)cc1	Dicer processing 5
c1ccc(Cc2nnc3sc(-c4ccco4)nn23)cc1	none
COC(=O)c1ccc(S(=O)(=O)N2CCCN(c3cccc(C(F)(F)F)n3)CC2)n1C	none
O=C(Nc1ccc(Cl)cc1)Nc1csc(-c2ccc(C(F)(F)F)cc2)n1	none
Cc1ccccc1OCc1nc(C#N)c(NCCCn2ccnc2)o1	none
O=C(OCc1ccc(Cl)cc1)c1cnc(NNC(=O)C(Cl)Cl)nc1C(F)(F)F	none
Cn1nnnc1SCC(=O)N1CCN(S(=O)(=O)c2ccccc2)C1	none
COc1ccc(/C(O)=C2\C(=O)C(=O)N(CCCN(C)C)C2c2ccc(N(C)C)cc2)cc1 (stereo not given)	none
CCCN(CCC)C1=C(C(=O)c2ccccc2)N(CC(N)=O)S(=O)(=O)c2ccccc21	Dicer processing 3.45
CCOC(=O)c1c[nH]c2c(C)cc(Cl)cc2c1=O	none
CCOC(=O)CNC(=O)c1ccccc1C(=O)NCC(=O)OCC	none
CC1=C(C(=O)OC(C)C)C(c2ccc(Cl)cc2)n2c(nc3ccccc32)N1 (stereo not given)	none
COC(=O)Cc1c(C(=O)OC)nnn1-c1ccc(Cl)cc1	none
COc1ccc(OCCN)cc1	none
CCC(CO)n1cc2c(c1-c1ccccc1)c(=O)n(C)c(=O)n2C (stereo not given)	none
CC(=O)OC[C@H]1O[C@@H](c2nn[nH]n2)[C@H](OC(C)=O)[C@@H](OC(C)=O)[C@@H]1OC(C)=O	none
O=C(Nc1nc2c(ccc3ccccc32)s1)c1ccco1	Dicer processing 5.7
Fc1ccc(CSc2nnnn2-c2cccc(Cl)c2)cc1	none
C=CCN1C(=O)C2(/C(=C(/O)c3ccc(OC)cc3)C(=O)C(=O)N2CCCOC)c2ccccc21 (stereo not given)	Dicer processing 3.2
Cc1cc2nc3n(c2cc1C)C(O)C=C(C(C)(C)C)S3 (stereo not given)	none
N#Cc1c(-c2ccc(Cl)cc2)nc(N/N=C/c2cccs2)[nH]c1=O	Dicer processing 3.52
N#C/C(=C1C=C/C(=N\O)C(Br)=C/1)c1ccccc1	none
COc1ccc(CCNC(C#N)c2ccco2)cc1OC (stereo not given)	none
O=S(=O)(c1ccc2ccccc2c1)N1CCCCC1	none
O=S(=O)(Nc1ccc(N2CCCCC2)cc1)c1cc(S(=O)(=O)c2ccccc2)cs1	Dicer processing 5.3
COc1nc2ccccc2nc1CCC(=O)O	Dicer processing 3.79
CCOC(=O)c1c(NC(=O)CSc2nnc3c4ccccc4n(CC)c3n2)sc2c1CCC2	none
